# From article PMC6212833
# Among all 2,000 compounds or so, about 15 (0.8%) showed an effect of 50% or more. The sample holds strong results, similar compounds and a random draw of the others, so the mix is not that of the screen.
# Tested on: Balamuthia mandrillaris (ATCC PRA-291) trophozoites, axenic culture
# Assay: primary screen, percent inhibition; higher = more effect of the substance;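 further: 0% = vehicle wells and 100% = lysate wells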
# Conditions: 20 µM
# Experimental: Screening of a clinically approved library of compounds, compiled by the Small Molecule Discovery Center (SMDC) at the UCSF, was completed at 20 µM in 0.2% DMSO. All 2,177 drugs in the library were stored as 10 mM stocks dissolved in 100% DMSO (Sigma-Aldrich) at −20°C. B. mandrillaris amoebae were resuspended in axenic medium and distributed into opaque 384-well plates (Corning) at a density of 3,000 amoebae per well using a BioMek NX liquid handler. Negative-control wells were treated with vehicle only (0.2% DMSO in axenic medium), and positive-control wells simulating total destruction of amoebae were seeded with amoeba lysate generated by 3 consecutive freeze-thaw cycles. Following 72 h of incubation, 30 µl of CellTiter Glo reagent (CTG; Promega) was added to each well. The luminescence was measured with a Promega GloMax-Multi+ plate reader at 2, 4, and 8 h after CTG addition. […] The B-score, representing a plate-based statistical approach for correcting row, column, and edge effects, was also calculated for each compound in the library (75).
row,SMILES,% Inhibition
1,CN(C)CCC=C1c2ccccc2C=Cc2ccccc21,23.3%
2,CC(=O)OCC(=O)[C@@]1(O)CCC2C3CCC4=CC(=O)C=C[C@]4(C)[C@@]3(F)[C@@H](O)C[C@@]21C (stereo partly shown),15.9%
3,NCCCC(N)C(=O)O (stereo not shown) [131504-L4],14.1%
4,C[N+](C)(C)CCCCCCCCCC[N+](C)(C)C,25.7%
5,Cc1ccc(S(=O)(=O)NC(=O)NN2CCCCCC2)cc1,32%
6,CN(C)CCOC(c1ccc(Cl)cc1)c1ccccn1 (stereo not shown),7.85%
7,COc1ccc(-n2nc(CCC(=O)N(C)O)cc2-c2ccc(Cl)cc2)cc1,16%
8,CCCCCN(C)CCC(O)(P(=O)(O)O)P(=O)(O)O [756736-L2],25.4%
9,O=S(=O)(O)CCSSCCS(=O)(=O)O,37.4%
10,CN1[C@@H]2C[C@@H](OC(=O)[C@H](CO)c3ccccc3)C[C@H]1[C@@H]1O[C@@H]12,20.7%
11,C[C@@H]1[C@H](O)[C@@H](C)/C=C/C=C/C=C/C=C/C=C/C=C/C=C/[C@H](O[C@@H]2O[C@H](C)[C@@H](O)[C@H](N)[C@@H]2O)C[C@@H]2O[C@](O)(C[C@@H](O)C[C@@H](O)[C@H](O)CC[C@@H](O)C[C@@H](O)CC(=O)O[C@H]1C)C[C@H](O)[C@H]2C(=O)O,25.1%
12,CC1(C)C(C=C(Cl)Cl)C1C(=O)OCc1cccc(Oc2ccccc2)c1 (stereo not shown),13.4%
13,Cc1oncc1C(=O)Nc1ccc(C(F)(F)F)cc1,15%
14,COc1ccccc1N1CCN(CCCNc2cc(=O)n(C)c(=O)n2C)CC1,37.2%
15,C/C=C(/C)C(=O)O[C@@H]1[C@H](OC(C)=O)[C@@]2(CO)C(CC1(C)C)C1=CCC3[C@@]4(C)CC[C@H](O[C@@H]5O[C@H](C(=O)O)[C@@H](O[C@@H]6O[C@H](CO)[C@@H](O)[C@H](O)[C@H]6O)[C@H](O)[C@H]5O[C@@H]5O[C@H](CO)[C@@H](O)[C@H](O)[C@H]5O)[C@](C)(CO)C4CC[C@@]3(C)[C@]1(C)C[C@H]2O (stereo partly shown),3.82%
16,CN1CCc2c(c3ccccc3n2Cc2ccccc2)C1,34.1%
17,c1ccc(-c2ccc(C(c3ccccc3)n3ccnc3)cc2)cc1 (stereo not shown),2.05%
18,COc1ccc2cc1Oc1ccc(cc1)C[C@H]1c3c(cc4c(c3Oc3cc5c(cc3OC)CCN(C)[C@@H]5C2)OCO4)CCN1C,-18.5%
19,O=C1NCCN1CCN1CCC(c2cn(-c3ccc(F)cc3)c3ccc(Cl)cc23)CC1,23.8%
20,CC(C)OC(=O)CCC/C=C\C[C@@H]1[C@@H](CC[C@@H](O)CCc2ccccc2)[C@H](O)C[C@@H]1O,12.8%
21,Cc1cc2nc3c(=O)[nH]c(=O)nc-3n(C[C@H](O)[C@H](O)[C@H](O)CO)c2cc1C,14.9%
22,CC(C)c1nc(N(C)S(C)(=O)=O)nc(-c2ccc(F)cc2)c1/C=C/[C@@H](O)C[C@@H](O)CC(=O)O,35.4%
